Experimental data taken from the supplement of paper PMC7695840.

How the values were obtained:
[1] = system: Staphylococcus aureus MW2 delta-mecA (mecA-); assay: normalized GFP fluorescence (growth of mecA- strain) (fraction of control range); higher = more growth of mecA- strain; conditions: compound concentration: 150 uM; cefoxitin: subinhibitory; fluorescent label: GFP
In short: (§1)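 Pre-induced S. aureus MW2 cells carrying the gene (DsRed) and deletion cells lacking it (GFP) were combined 1:1 in LB containing a subinhibitory antibiotic dose set each day, then dispensed at 5 µL/well onto 150 μM compound (1.5% DMSO) in 1536-well plates as a single replicate. After 20 h at 37 °C and 90% humidity without shaking, DsRed (540/590) and GFP (485/520) were read. Each channel was scaled per plate between the medians of the single-strain controls, and plates with high untreated ratios and rows with DsRed/GFP >10 were excluded.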

[2] = system: Staphylococcus aureus MW2 (mecA+); assay: normalized DsRed fluorescence (growth of mecA+ strain) (fraction of control range); higher = more growth of mecA+ strain; conditions: compound concentration: 150 uM; cefoxitin: subinhibitory; fluorescent label: DsRed
In short: as §1

| SMILES | normalized GFP fluorescence [1] | normalized DsRed fluorescence [2] |
| --- | --- | --- |
| CN1CC2c3ccccc3Oc3ccc(Cl)cc3C2C1 (stereo not given) [Asenapine] | 0.129 | 1.64 |
| Cc1cccc(C)c1OCC(C)N (stereo not given) | 0.344 | 1.02 |
| CCCCC(=O)O[C@H]1CC[C@H]2[C@@H]3CCc4cc(O)ccc4[C@H]3CC[C@]12C | 0.109 | 0.605 |
| C[C@]12CCC3=C4CCC(=O)C=C4CC[C@H]3[C@@H]1CC[C@@]2(O)CC#N [Dienogest] | 0.271 | 0.746 |
| C[C@H]1O[C@@H](O[C@H]2[C@@H](O)C[C@H](O[C@H]3[C@@H](O)C[C@H](O[C@H]4CC[C@@]5(C)[C@H](CC[C@@H]6[C@@H]5CC[C@]5(C)[C@@H](C7=CC(=O)OC7)CC[C@]65O)C4)O[C@@H]3C)O[C@@H]2C)C[C@H](O)[C@@H]1O | 0.212 | 0.724 |
